Measurements published in ChEMBL document CHEMBL2218924, “A broad activity screen in support of a chemogenomic map for kinase signalling research and drug discovery” (Biochem J, 2013).

Biological target: Mitogen-activated protein kinase 10 (Homo sapiens) (UniProt P53779)
Details: at 10 µM

Mitogen-activated protein kinase 10 (Homo sapiens), sequence (P53779 whole entry): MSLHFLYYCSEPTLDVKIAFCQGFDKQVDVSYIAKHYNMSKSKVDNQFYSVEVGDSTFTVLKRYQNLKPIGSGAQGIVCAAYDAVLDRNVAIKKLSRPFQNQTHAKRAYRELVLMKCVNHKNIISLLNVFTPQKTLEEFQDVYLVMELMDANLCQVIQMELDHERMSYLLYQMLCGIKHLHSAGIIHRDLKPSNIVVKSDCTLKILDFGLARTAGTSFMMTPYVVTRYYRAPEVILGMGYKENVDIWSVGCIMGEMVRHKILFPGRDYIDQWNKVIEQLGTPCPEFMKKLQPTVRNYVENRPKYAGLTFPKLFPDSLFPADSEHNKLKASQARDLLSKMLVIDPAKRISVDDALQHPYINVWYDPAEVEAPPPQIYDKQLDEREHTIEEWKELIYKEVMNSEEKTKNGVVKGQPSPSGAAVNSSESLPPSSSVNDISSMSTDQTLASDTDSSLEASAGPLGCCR

| SMILES | residual activity |
| --- | --- |
| NC(=O)c1ccc2[nH]c(-c3ccc(Oc4ccc(Cl)cc4)cc3)nc2c1 | 98% |
| Cc1nc(-c2ccccc2)c(-c2ccncc2)o1 | 19% |
| CCOc1cc2ncnc(Nc3cccc(Br)c3)c2cc1OCC | 11% |
| CC(C)n1cnc2/c(=N/c3cccc(Cl)c3)nc(NCCO)[nH]c21 | 60% |
| Nc1nc(Nc2ccc(S(N)(=O)=O)cc2)nn1C(=S)Nc1c(F)cccc1F | 3% |
| Cc1ccc(S(=O)(=O)/C=C/C#N)cc1 | 84% |
| Ic1cccc(CSc2nnc(-c3ccncc3)o2)c1 | 68% |
| O=C1NC(=O)c2c1c1c3ccccc3[nH]c1c1[nH]c3cc(Br)ccc3c21 | 67% |
| O=C1NC(=O)/C(=C\c2ccc3nccnc3c2)S1 | 104% |
| CCN(CC)CCCCN1c2ccccc2Oc2ccc(Cl)cc21 | 137% |
| COc1cccc(-c2cc(=O)c3ccccc3o2)c1N | 95% |
| O=C1c2ccccc2-[n+]2ccc3c([nH]c4ccccc43)c21 | 62% |
| Oc1ccc(-c2nc(-c3ccc(F)cc3)c(-c3ccncc3)[nH]2)cc1 | -2% |
| Cc1nc2cc3nc(-c4cccs4)cnc3cc2n1C | 107% |
| COc1ccc(C(=O)Nc2sc3c(c2C(N)=O)CCCC3)cc1OC | 69% |
| Cn1cc(/C=C2\C(=O)Nc3ccc(S(N)(=O)=O)cc32)c2ccccc21 | 40% |
| Nc1ccc2ncnc(NCCc3ccc(Oc4ccccc4)cc3)c2c1 | 80% |
| CO[C@H]1C[C@@H]2CC[C@@H](C)[C@@](O)(O2)C(=O)C(=O)N2CCCC[C@H]2C(=O)O[C@H]([C@H](C)C[C@@H]2CC[C@@H](O)[C@H](OC)C2)CC(=O)[C@H](C)/C=C(\C)[C@@H](O)[C@@H](OC)C(=O)[C@H](C)C[C@H](C)/C=C/C=C/C=C/1C | 153% |

| SMILES | residual activity |
| --- | --- |
| CCC(=O)Nc1ccc2ncnc(Nc3cccc(Br)c3)c2c1 | 37% |
| O=C(Nc1cccc(Nc2cc(Nc3cccc(C(F)(F)F)c3)ncn2)c1)C1CC1 | 52% |
| O=[N+]([O-])c1ccc(-c2nc(-c3ccc(F)cc3)c(-c3ccncc3)[nH]2)cc1 | 21% |
| O=c1c2ccccc2[nH]c(=S)n1CCN1CCC(=C(c2ccc(F)cc2)c2ccc(F)cc2)CC1 | 54% |
| COc1cc2ncnc(Nc3ccc(NC(=O)c4ccccc4)cc3)c2cc1OC | 76% |
| COc1ccc(OC)c2c(=S)c3ccccc3[nH]c12 | 65% |
| O=C(O)c1ccc2c3c1cccc3c(=O)n1c3ccccc3nc21 | 34% |
| Cn1cnc2cc3c(Nc4cccc(Br)c4)ncnc3cc21 | 9% |
| COc1ccc(S(=O)(=O)N(CCO)c2ccccc2CN(C)C/C=C/c2ccc(Cl)cc2)cc1 | 88% |
| CNc1cc2c(Nc3cccc(Br)c3)ncnc2cn1 | 60% |
| COc1cc2ncnc(N3CCN(C(=O)Nc4ccc(Oc5ccccc5)cc4)CC3)c2cc1OC | 89% |
| O=C(Nc1cccc(Nc2nccc(Nc3cccc(C(F)(F)F)c3)n2)c1)C1CC1 | -3% |
| c1ccc(-c2n[nH]cc2-c2ccnc3ccccc23)nc1 | 52% |
| O=c1cc(-c2cccc3c2Sc2ccccc2S3)oc(N2CCOCC2)c1 | 89% |
| O=Nc1c(-c2c(O)[nH]c3ccccc23)[nH]c2ccccc12 | -2% |
| Nc1n[nH]c2nnc(-c3c(-c4ccccc4)nn4ccccc34)cc12 | 0% |
| CC(=O)O/N=C1\C(=C2\C(=O)Nc3cc(Br)ccc32)Nc2ccccc21 | 61% |

Biological target: Vascular endothelial growth factor receptor 2 (Homo sapiens) (UniProt P35968)
Sequence (P35968 whole entry): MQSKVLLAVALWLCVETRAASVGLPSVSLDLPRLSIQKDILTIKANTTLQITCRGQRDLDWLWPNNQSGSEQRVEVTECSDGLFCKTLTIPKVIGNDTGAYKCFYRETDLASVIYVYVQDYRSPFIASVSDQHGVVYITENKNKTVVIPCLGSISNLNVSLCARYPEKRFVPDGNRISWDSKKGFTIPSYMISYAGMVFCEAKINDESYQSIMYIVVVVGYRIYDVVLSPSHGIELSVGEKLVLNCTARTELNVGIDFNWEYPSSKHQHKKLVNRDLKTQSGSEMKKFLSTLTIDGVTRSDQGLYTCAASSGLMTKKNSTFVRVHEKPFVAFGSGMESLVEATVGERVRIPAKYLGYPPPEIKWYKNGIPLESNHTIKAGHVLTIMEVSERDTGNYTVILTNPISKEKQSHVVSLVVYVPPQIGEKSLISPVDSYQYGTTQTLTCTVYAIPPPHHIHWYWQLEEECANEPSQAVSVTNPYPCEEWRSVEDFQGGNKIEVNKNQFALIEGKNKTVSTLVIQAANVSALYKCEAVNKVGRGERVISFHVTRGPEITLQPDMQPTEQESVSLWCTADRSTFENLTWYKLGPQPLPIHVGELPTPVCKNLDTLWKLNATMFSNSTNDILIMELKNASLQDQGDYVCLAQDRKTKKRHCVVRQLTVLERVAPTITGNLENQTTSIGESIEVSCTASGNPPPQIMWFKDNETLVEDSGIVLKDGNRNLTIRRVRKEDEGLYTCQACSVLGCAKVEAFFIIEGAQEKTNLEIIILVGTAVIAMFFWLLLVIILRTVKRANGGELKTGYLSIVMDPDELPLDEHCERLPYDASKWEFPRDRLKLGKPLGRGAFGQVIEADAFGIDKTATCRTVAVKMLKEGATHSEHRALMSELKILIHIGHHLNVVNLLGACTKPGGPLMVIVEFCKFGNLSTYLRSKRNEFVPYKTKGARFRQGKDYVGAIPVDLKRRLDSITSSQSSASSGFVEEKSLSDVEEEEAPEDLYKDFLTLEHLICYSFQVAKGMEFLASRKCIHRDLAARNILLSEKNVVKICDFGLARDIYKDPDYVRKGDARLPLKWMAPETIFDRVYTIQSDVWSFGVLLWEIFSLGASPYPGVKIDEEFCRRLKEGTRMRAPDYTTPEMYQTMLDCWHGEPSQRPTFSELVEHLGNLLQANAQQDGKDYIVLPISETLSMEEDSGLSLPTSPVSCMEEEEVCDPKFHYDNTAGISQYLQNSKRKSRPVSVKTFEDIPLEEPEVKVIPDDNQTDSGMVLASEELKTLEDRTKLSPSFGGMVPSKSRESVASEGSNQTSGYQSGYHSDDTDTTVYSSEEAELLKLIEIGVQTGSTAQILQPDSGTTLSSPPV
Details: at 1 µM

| SMILES | residual activity |
| --- | --- |
| NC(=O)c1ccc2[nH]c(-c3ccc(Oc4ccc(Cl)cc4)cc3)nc2c1 | 84% |
| Cc1nc(-c2ccccc2)c(-c2ccncc2)o1 | 95% |
| CCOc1cc2ncnc(Nc3cccc(Br)c3)c2cc1OCC | 54% |
| CC(C)n1cnc2/c(=N/c3cccc(Cl)c3)nc(NCCO)[nH]c21 | 85% |
| Nc1nc(Nc2ccc(S(N)(=O)=O)cc2)nn1C(=S)Nc1c(F)cccc1F | 0% |
| Cc1ccc(S(=O)(=O)/C=C/C#N)cc1 | 101% |
| Ic1cccc(CSc2nnc(-c3ccncc3)o2)c1 | 77% |
| O=C1NC(=O)c2c1c1c3ccccc3[nH]c1c1[nH]c3cc(Br)ccc3c21 | 70% |
| O=C1NC(=O)/C(=C\c2ccc3nccnc3c2)S1 | 87% |
| CCN(CC)CCCCN1c2ccccc2Oc2ccc(Cl)cc21 | 112% |
| COc1cccc(-c2cc(=O)c3ccccc3o2)c1N | 101% |
| O=C1c2ccccc2-[n+]2ccc3c([nH]c4ccccc43)c21 | 88% |
| Oc1ccc(-c2nc(-c3ccc(F)cc3)c(-c3ccncc3)[nH]2)cc1 | 98% |
| Cc1nc2cc3nc(-c4cccs4)cnc3cc2n1C | 36% |
| COc1ccc(C(=O)Nc2sc3c(c2C(N)=O)CCCC3)cc1OC | 71% |
| Cn1cc(/C=C2\C(=O)Nc3ccc(S(N)(=O)=O)cc32)c2ccccc21 | 28% |
| Nc1ccc2ncnc(NCCc3ccc(Oc4ccccc4)cc3)c2c1 | 79% |
| CO[C@H]1C[C@@H]2CC[C@@H](C)[C@@](O)(O2)C(=O)C(=O)N2CCCC[C@H]2C(=O)O[C@H]([C@H](C)C[C@@H]2CC[C@@H](O)[C@H](OC)C2)CC(=O)[C@H](C)/C=C(\C)[C@@H](O)[C@@H](OC)C(=O)[C@H](C)C[C@H](C)/C=C/C=C/C=C/1C | 100% |

| SMILES | residual activity |
| --- | --- |
| CCC(=O)Nc1ccc2ncnc(Nc3cccc(Br)c3)c2c1 | 95% |
| O=C(Nc1cccc(Nc2cc(Nc3cccc(C(F)(F)F)c3)ncn2)c1)C1CC1 | 96% |
| O=[N+]([O-])c1ccc(-c2nc(-c3ccc(F)cc3)c(-c3ccncc3)[nH]2)cc1 | 85% |
| O=c1c2ccccc2[nH]c(=S)n1CCN1CCC(=C(c2ccc(F)cc2)c2ccc(F)cc2)CC1 | 103% |
| COc1cc2ncnc(Nc3ccc(NC(=O)c4ccccc4)cc3)c2cc1OC | 95% |
| COc1ccc(OC)c2c(=S)c3ccccc3[nH]c12 | 88% |
| O=C(O)c1ccc2c3c1cccc3c(=O)n1c3ccccc3nc21 | 41% |
| Cn1cnc2cc3c(Nc4cccc(Br)c4)ncnc3cc21 | 49% |
| COc1ccc(S(=O)(=O)N(CCO)c2ccccc2CN(C)C/C=C/c2ccc(Cl)cc2)cc1 | 100% |
| CNc1cc2c(Nc3cccc(Br)c3)ncnc2cn1 | 85% |
| COc1cc2ncnc(N3CCN(C(=O)Nc4ccc(Oc5ccccc5)cc4)CC3)c2cc1OC | 80% |
| O=C(Nc1cccc(Nc2nccc(Nc3cccc(C(F)(F)F)c3)n2)c1)C1CC1 | 81% |
| c1ccc(-c2n[nH]cc2-c2ccnc3ccccc23)nc1 | 57% |
| O=c1cc(-c2cccc3c2Sc2ccccc2S3)oc(N2CCOCC2)c1 | 90% |
| O=Nc1c(-c2c(O)[nH]c3ccccc23)[nH]c2ccccc12 | 4% |
| Nc1n[nH]c2nnc(-c3c(-c4ccccc4)nn4ccccc34)cc12 | 86% |
| CC(=O)O/N=C1\C(=C2\C(=O)Nc3cc(Br)ccc32)Nc2ccccc21 | 67% |
